Pol kappa inh = inhibitors of human DNA polymerase kappa; AID 588579; purified Pol kappa, fluorescent DNA synthesis assay, 10 min; Potency, µM (titrated, usually from 107 µM), for inactives: at the top dose activity, negative = inhibition, hits mostly inhibitors; hit rate 0.53% among 400,000; Q9UBT6; further: potency means the concentration at half of the fitted maximal effect; on the % scale 0 is the no-effect control and ±100 the full control effect
Target sequence (Q9UBT6 whole entry, looked up): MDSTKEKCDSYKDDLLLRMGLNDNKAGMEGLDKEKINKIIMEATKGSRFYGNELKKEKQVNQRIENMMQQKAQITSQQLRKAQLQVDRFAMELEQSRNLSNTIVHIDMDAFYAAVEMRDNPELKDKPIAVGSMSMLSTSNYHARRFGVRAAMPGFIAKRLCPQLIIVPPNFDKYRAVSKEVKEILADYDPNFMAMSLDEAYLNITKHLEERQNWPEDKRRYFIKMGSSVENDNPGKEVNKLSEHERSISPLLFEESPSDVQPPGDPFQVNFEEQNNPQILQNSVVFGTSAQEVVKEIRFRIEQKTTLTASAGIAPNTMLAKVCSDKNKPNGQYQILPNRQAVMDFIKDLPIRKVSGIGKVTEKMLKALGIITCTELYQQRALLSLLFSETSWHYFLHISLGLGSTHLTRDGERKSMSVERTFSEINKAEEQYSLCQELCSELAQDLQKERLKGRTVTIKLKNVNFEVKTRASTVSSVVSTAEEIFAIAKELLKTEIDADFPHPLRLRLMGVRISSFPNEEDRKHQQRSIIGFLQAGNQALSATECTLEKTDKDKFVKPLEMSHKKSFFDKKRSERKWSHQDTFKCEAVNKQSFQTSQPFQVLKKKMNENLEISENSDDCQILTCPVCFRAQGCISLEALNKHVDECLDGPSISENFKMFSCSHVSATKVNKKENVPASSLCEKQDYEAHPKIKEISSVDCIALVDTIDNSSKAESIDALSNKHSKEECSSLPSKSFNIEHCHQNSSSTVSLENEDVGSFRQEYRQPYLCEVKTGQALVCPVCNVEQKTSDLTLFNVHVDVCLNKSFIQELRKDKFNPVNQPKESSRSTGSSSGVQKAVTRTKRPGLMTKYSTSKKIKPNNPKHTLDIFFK
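50 nM final substrate added after 15 min RT preincubation of 10 nM Pol kappa with compound; fluorescence read at 0 and 10 min.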
GCN5L2 inh-1 = inhibitors of human GCN5L2 histone acetyltransferase; Q92830; GCN5L2 HAT assay, ThioGlo1 CoA-SH fluorescence; Potency, µM (doses to about 58.9 µM), for the others: at the top dose activity change, negative = inhibition, hits mostly inhibitors; hit rate 0.21% among 390,000; further: potency means the concentration at half of the fitted maximal effect; on the % scale 0 is the no-effect control and ±100 the full control effect
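Titration-based screen in which CoA formation is detected via maleimide probe ThioGlo1 (50uM) turning fluorescent on thiol reaction; substrates H3(1-25) 75uM and acetyl-CoA 70uM, GCN5L2 20nM, 20 min incubation at room temperature.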
POLI inh = blocks human DNA polymerase iota activity; Potency, µM (series often up to 115 µM), without a hit: at the highest dose activity, negative = inhibition, usual class: inhibitors; hit rate 1% among 390,000; Pol iota fluorescent replication assay, 10 min; further: potency means the concentration at half of the fitted maximal effect
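Pol iota at 10 nM preincubated 15 min with compounds at room temperature; reaction started with fluorescent substrate, 50 nM final. Fluorescence read kinetically at 0 and 10 min; buffer-only wells as negative control.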
GLS inh = blocks human kidney-isoform glutaminase activity; GLS enzymatic activity, qHTS titration; O94925; Potency, µM (titrated, usually from 45.5 µM), for inactives: at the highest dose activity change, negative = inhibition, actives largely listed as inhibitors; hit rate 0.21% among 410,000; further: potency means the concentration at half of the fitted maximal effect; on the % scale 0 is the no-effect control and ±100 the full control effect
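Compounds were pin-transferred onto hKGA, after which L-glutamine (1 mM solution) and a detection mix of glutamate oxidase, HRP and Amplex Red were added. Initial and 30 min RT fluorescence reads were collected.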
POLH inh = inhibitors of human DNA polymerase eta | Potency, µM (titrated, usually from 114 µM), for the others: at the top dose activity change, negative = inhibition, hits mostly inhibitors | AID 588591 | Q9Y253 | hit rate 1.2% among 390,000 | recombinant Pol eta, fluorescent DNA replication assay; further: potency means the concentration at half of the fitted maximal effect; on the % scale 0 is the no-effect control and ±100 the full control effect
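Fluorescent replication assay: 50 nM final substrate added after a 15 min room-temperature compound preincubation with 10 nM enzyme. Signal taken at 0 min and again at 10 min.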
POLB inh = DNA polymerase beta (human) inhibition; P06746; Pol beta primer extension/strand displacement, fluorescence kinetic; Potency, µM (titrated, usually from 114 µM), without a hit: at the top dose activity change, negative = inhibition, usual class: inhibitors; hit rate 1.3% among 340,000; AID 485314; further: potency means the concentration at half of the fitted maximal effect; on the % scale 0 is the no-effect control and ±100 the full control effect
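Preincubation: enzyme (10 nM) with compound, 15 min, RT. Reaction: substrate added to 50 nM final. Reads: 0 and 10 min. Analysis: normalized, Hill fit.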
GCN5L2 inh-2 = confirmation of human GCN5L2 histone acetyltransferase inhibitors. shares compounds with GCN5L2 inh-1. Potency, µM, usual class: inhibitors. GCN5L2 HAT, ThioGlo1 CoA fluorescence, 20 min. hit rate 70% among 140. AID 588347
* hit, by the source's call; ? = inconclusive; nt = not tested or not shown; [ ] = dose if it differs, or a comment. Compounds with a hit are over-represented: about 2.4% of the library has one in this group of screens. The call rests on the fitted dose curve; in most records, active means well fitted inhibition curve with a large enough effect; inconclusive means small, poorly fitted or top-dose-only effect, or another doubt; inactive means no such curve, though single readings can be large or run the other way.

SMILES | Pol kappa inh | GCN5L2 inh-1 | POLI inh | GLS inh | POLH inh | POLB inh | GCN5L2 inh-2
CC(C)C1Nc2c(O)cc(Cl)c([N+](=O)[O-])c2C2C=CCC21 (stereo not given) | 1%[60.1 µM] | -3% | ? | 34% | 2% | ? | nt
Cc1ccc(C2=NOC(=O)/C2=C\C=C\c2ccccc2)cc1 | -21% | 25µM* | ? | ? | 89µM* | ? | ?
Cc1cc2nc(-c3ccc[nH]c3=O)[nH]c2cc1C | -22% | 28µM* | -12% | -5% | -6% | -27% | 36*
CCCCOc1cccc(NC(=O)c2cccc(C(=O)Nc3cccc(OCCCC)c3)c2)c1 | -7% | -5% | -24% | -4% | 7% | 11% | nt
O=C(Nc1ccc2nc(-c3ccco3)c(-c3ccco3)nc2c1)NC1CC1 | 10µM* | 8.9µM* | 1.3µM* | 86% | 1.3µM* | 3.5µM* | 20*
O=C(CSc1nnc(-c2ccco2)c(-c2ccco2)n1)Nc1ccccc1 | 20µM* | ? | 5µM* | -5% | 2.8µM* | -121% | 26*
NC(=S)N/N=C/c1ccccc1O | -2% | -7% | -9% | 37% | -4% | -7% | nt
O=C(O)CCc1nn2cc(-c3ccccc3)nc2[nH]c1=O | -26% | ? | -15% | -5% | ? | -1% | 32*
CCCCNC(=O)CCCN1C(=O)CCn2nc(-c3cccn3C)cc21 | -8%[60.1 µM] | 20% | 6% | -9% | -9% | 2% | nt
CCOC(=O)c1c(-c2ccco2)csc1NC(=O)COC(=O)c1cnccn1 | ? | 11µM* | 22µM* | 6% | 22µM* | nt | ?
Cc1cccc(C)c1NC(=O)CSc1nnc(-c2ccco2)c(-c2ccco2)n1 | 28µM* | 13µM* | ? | 142% | 3.5µM* | 3.2µM* | ?
CCCC(=O)Nc1ccc(-c2cn3cccnc3n2)cc1 | -16% | 32µM* | 22% | 0% | 0% | 20% | 20*
CC(C)(O)C1Cc2cc(/C=C/C(=O)O)c(O)cc2O1 (stereo not given) | 6% | 10µM* | ? | 3% | -16% | 24% | 9.1*
Cc1ccc(C(=O)COC(=O)c2cccc(NC(=O)c3ccc(Cl)cc3Cl)c2)cc1 | -1% | 4% | 14% | 1% | -27% | 3% | nt
O=C1CCC(C(=O)Nc2cccc(S(=O)(=O)Nc3ccccc3F)c2)=NN1 | -14% | ? | 38% | -11% | -9% | nt | 11*
C=CCn1c(SCC(=O)Nc2cc(Cl)ccc2C(=O)O)nc2sc(C)c(C)c2c1=O | -10% | 32µM* | -12% | ? | -8% | nt | ?
COc1ccc(S(=O)(=O)Nc2cccc3ccccc23)cc1 | -14% | nt | 28% | nt | nt | nt | nt
COc1ccc(-c2nn(-c3ccccc3)cc2/C=N/NC(=O)c2ccc(Br)o2)cc1 | -18% | 25µM* | -1% | -8% | -12% | 79% | 9.1*
COc1ccc(OC)c(/C=C/C(=O)Nc2cccc(S(=O)(=O)NC3=NCCCCC3)c2)c1 | -2% | 32µM* | -1% | 0% | -27% | nt | 32*
O=C(Nc1ccc(O)c(-c2nc3ccccc3o2)c1)C1(c2ccc(Cl)cc2)CCCC1 | -17% | ? | 18% | 8% | -16% | 5% | 14*
c1ccc2sc(SN3CCOCC3)nc2c1 | 5%[19.4 µM] | ? | -3% | 2% | -2% | 13% | 14*
O=C1CN(S(=O)(=O)c2cc(Br)ccc2Br)CCN1 | 8% | 0% | 10% | 0% | -11% | nt | nt
SCc1nc2ccccc2[nH]1 | -12% | nt | -5% | nt | nt | nt | nt
COC(=O)c1cc2occc2n1Cc1ccc(F)cc1Cl | 7% | -5% | 5% | -5% | -1% | 28% | nt
C(=C\c1cnc2ccccc2n1)/c1ccc2c(c1)OCO2 | 6% | nt | 20% | nt | nt | nt | nt
SMILES | Pol kappa inh | GCN5L2 inh-1 | POLI inh | GLS inh | POLH inh | POLB inh | GCN5L2 inh-2
CCC(=O)C(Cc1ccccc1)(Cc1ccccc1)CC(C)N(C)C (stereo not given) | nt | nt | nt | 3%[72.5 µM] | nt | nt | nt
O=C(CC1CCCC1)NNC(=O)c1ccccc1O | nt | nt | nt | 17% | -3% | nt | nt
CCNC(=O)/C=C/c1cccc(Br)c1 | 11%[19.4 µM] | -4% | nt | 6% | nt | nt | nt
O=C(Nc1ccc2nc(-c3ccccc3)[nH]c2c1)c1ccco1 | -33% | -2% | ? | 0% | ? | ? | nt
COc1ccc(-c2nc(SCCOc3cc(C)ccc3C(C)C)n3[nH]c(=O)cc3n2)cc1 | 15% | 16% | 10% | 4% | -3% | 13% | nt
CC(C)(C)c1cc(-c2csc(Nc3ccccc3)[n+]2Cc2ccc(C(=O)O)cc2)cc(C(C)(C)C)c1O | 0% | 22µM* | ? | -15% | 32µM* | -18% | 18*
O=C(Cc1ccc(Cl)cc1)Nc1nnc2n1CCS2 | -3%[60.1 µM] | -6% | 5% | -11% | -1% | 5% | nt
CCOC(=O)C1CCN(c2c(C(=O)c3ccc(OCC)cc3)cnc3ccc(OC)cc23)CC1 | 1% | -17% | ? | -12% | -14% | 0% | nt
Cc1ccc(C)n1N1C(=O)/C(=C\c2ccc(Cl)cc2)SC1=S | -24% | -23% | ? | 11% | -6% | 12% | nt
CN=c1nc(-c2ccccc2)n(-c2ccccc2)s1 | -12%[60.1 µM] | 2.2µM* | -6% | ? | 1% | ? | 2.6*
O=C(O)C1=CC[C@@H](c2ccc(Cl)cc2)N(S(=O)(=O)c2ccc(Cl)cc2)[C@H]1c1ccc(Br)cc1 | -16% | 25µM* | -1% | 4% | ? | nt | 18*
O=C(Nc1cccc(C(F)(F)F)c1)c1ccc2nc(-c3ccco3)c(-c3ccco3)nc2c1 | 45µM* | ? | 16µM* | ? | 8.9µM* | 10µM* | 18*
COC(=O)C1=C(C)NC(C)=C(C(=O)O[C@H]2CCN(Cc3ccccc3)C2)C1c1cccc([N+](=O)[O-])c1 (stereo not given in full) | nt | nt | nt | 15% | nt | nt | nt
C[n+]1ccc(/C=C/c2ccccc2O)c2ccccc21 | 1% | -15% | -10% | -19% | 1% | 16% | nt
O=C(NCc1cccs1)c1nn(-c2ccccc2)nc1CO | -21% | -7% | 29% | -7% | -10% | -27% | nt

Screens deposited in PubChem by National Center for Advancing Translational Sciences (NCATS).
